Screening results (PubChem)
This is a sample that favours compounds with a hit; in the whole collection about 1.3% have one here.
Efflux pump mplx = blocks antifungal efflux pumps in multiplex yeast assay; inhibition, % at 10 µM; S. cerevisiae Candida pump triplex, Nile Red efflux; 330,000 compounds, 0.44% hits;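 active = plate passing quality check with inhibition over a set limit, or well fluorescence over plate mean plus 4 SD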;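 note: Nile Red retained in pooled yeast measured as flow cytometry median fluorescence; 0% = buffer negative control and 100% = Enniatin B positive control; higher means more Nile Red kept so more efflux inhibition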
CIT2-GFP yeast = alters CIT2-GFP fluorescence in TOR pathway yeast screen. 320,000 compounds, 0.065% hits. GFP response vs DMSO, % at 10 µM. S. cerevisiae CIT2-GFP strain, flow cytometry, 3 h; 100 means same as DMSO wells. AID 2029;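 active = GFP response relative to DMSO above a set limit, near the screen mean plus 3 SD, cut at about 150% in these data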;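 note: ratio of well median GFP fluorescence to mean of DMSO wells on the plate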
MEP2 TOR yeast = modulators of TOR pathway MEP2-GFP in S. cerevisiae | S. cerevisiae MEP2-GFP strain, flow cytometry GFP, 3 h; 100% = DMSO control level | GFP response vs DMSO, % at 10 µM | AID 2016 | 330,000 compounds, 0.51% hits;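 active = GFP response versus DMSO above a set limit, roughly screen mean plus 3 SD, cut at about 180% in these data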;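 note: median GFP fluorescence of the barcode-gated MEP2-GFP cells per well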
RPL19A-GFP yeast = modulators of TOR pathway RPL19A-GFP in S. cerevisiae | S. cerevisiae RPL19A-GFP strain, flow cytometry, 3 h; active compounds read low | percent response vs DMSO, % at 10 µM | 330,000 compounds, 0.3% hits | AID 2025;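 active = percent response vs DMSO below 50%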;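 note: median channel GFP fluorescence of the barcoded RPL19A-GFP strain; ratio of sample median GFP to plate DMSO average so 100% = DMSO; lower means less RPL19A-GFP as with rapamycin TOR inhibition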
AGP1-GFP MLPCN = alters AGP1-GFP fluorescence in TOR pathway yeast screen; S. cerevisiae AGP1-GFP multiplex flow cytometry, 3 h; GFP as percent of DMSO wells; GFP response vs DMSO, % at 10 µM; 320,000 compounds, 0.02% hits;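 active = GFP response relative to DMSO above a set limit, near screen average plus 3 SD, cut at about 150% in these data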;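 note: median GFP channel fluorescence of the gated AGP1 strain per well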
LAP4 TOR yeast = yeast TOR pathway LAP4-GFP modulation; GFP response vs DMSO, % at 10 µM; S. cerevisiae LAP4-GFP multiplex, flow cytometry GFP, 3 h; median GFP as percent of DMSO wells; 320,000 compounds, 0.34% hits; AID 2023;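 active = GFP response vs DMSO above a set limit, about the screen mean plus 3 SD, cut at about 150% in these data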
Cmpd fluor yeast = counter-screen for efflux pump inhibitors: compound fluorescence; shares compounds with Efflux pump mplx; S. cerevisiae AD/pABC3, flow cytometry; fluorescence ratio to DMSO, % at 10 µM; 1,700 compounds, 4% hits; AID 588517;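 active = fluorescence ratio to DMSO above its plate's cutoff, the plate mean ratio plus 5 SD, cut at about 210% in these data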;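 note: unstained yeast with no Nile Red so the signal is compound autofluorescence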
CaMdr1 efflux inh = blocks the Candida albicans Mdr1 efflux pump in yeast; shares compounds with Efflux pump mplx; S. cerevisiae AD/CaMDR1, Nile Red efflux, flow cytometry; inhibition, % at 10 µM; 1,700 compounds, 1% hits; AID 588518; in the data active = inhibition above about 26%;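 note: 0% = DMSO vehicle and 100% = reference inhibitor; higher means more Nile Red retained so more efflux inhibition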
Cdr2 pump inh = inhibitors of Candida albicans Cdr2 efflux pump. 1,700 compounds, 4% hits. AID 588520. Nile Red retention ratio vs DMSO, % at 10 µM. S. cerevisiae AD/CaCDR2, Nile Red retention, flow cytometry. shares compounds with Efflux pump mplx; in the data active = Nile Red retention ratio vs DMSO above about 190%;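 note: higher ratio means more blocking of Cdr2 efflux of the dye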
CaCdr1 efflux inh = inhibitors of Candida albicans Cdr1 efflux pump; AID 588522; S. cerevisiae AD/CaCDR1, Nile Red efflux, flow cytometry; inhibition, % at 10 µM; 1,700 compounds, 1% hits; shares compounds with Efflux pump mplx;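 active = inhibition above the screen-wide mean plus twice its standard deviation, cut at about 32% in these data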
An asterisk follows results filed as active; nt = not tested or not shown; + = active, no number; [ ] = remark or other dose.

SMILES	Efflux pump mplx	CIT2-GFP yeast	MEP2 TOR yeast	RPL19A-GFP yeast	AGP1-GFP MLPCN	LAP4 TOR yeast	Cmpd fluor yeast	CaMdr1 efflux inh	Cdr2 pump inh	CaCdr1 efflux inh
OC(COCc1ccc(Cl)cc1)CN1CCCCC1 (stereo not given)	1.1*	95.5	104.3	98.9	96.5	96.9	79.0	-0.2	86.9	-0.4
NS(=O)(=O)c1ccc(NC(=S)N2CCC(O)CC2)cc1	-0.1	109.1	102.1	104.8	109.0	96.2	nt	nt	nt	nt
COc1ccc(CC(=O)OCC(=O)NC(=O)NC23CC4CC(CC(C4)C2)C3)cc1	0.7*	100.0	95.7	103.5	100.0	106.2	112.7	-0.1	106.0	-0.1
CCC(C(=O)Nc1cc(F)ccc1F)n1nc(C)c2c(C)n(-c3ccc(C)cc3)nc2c1=O (stereo not given)	5.0*	86.2	105.3	98.4	91.7	102.5	83.2	-0.1	98.1	0.0
Cc1ccc(-n2nc3c(=O)n(CC(=O)NCCc4cccs4)nc(C)c3c2C)cc1	-0.1	108.0	106.1	99.3	102.2	102.2	97.6	-0.1	98.5	0.0
COc1ccc(NS(=O)(=O)c2cc(NC(=O)c3cnc(C)cn3)ccc2N2CCCC2)cc1	0.2	96.2	99.5	98.2	92.7	83.3	nt	nt	nt	nt
CCN(CC(=O)Nc1ccc(NC(C)=O)cc1)CC(=O)Nc1ccccc1C(=O)c1ccccc1	0.7*	95.7	95.4	97.4	91.8	94.0	114.3	0.3	112.2	0.2
COc1ccc(C(=O)NC2CCCc3c2cnn3-c2ccccc2F)o1 (stereo not given)	-0.5	99.5	96.3	100.4	101.8	91.1	94.8	-0.2	107.2	-0.1
Cc1ccc(C(=O)NNC(=O)c2cccnc2SCc2cccc([N+](=O)[O-])c2)cc1	-0.1	91.0	99.2	97.3	92.2	96.5	nt	nt	nt	nt
CC(CS(=O)(=O)c1ccc2c(c1)NC(=O)CS2)C(=O)N1CCN(c2cccc(Cl)c2)CC1 (stereo not given)	-0.1	96.7	104.0	101.3	98.3	96.7	nt	nt	nt	nt
Cc1ccc(CCNC(=O)CCS(=O)(=O)Cc2ccc(C)cc2)cc1	0.1	99.9	106.9	103.0	97.6	91.2	nt	nt	nt	nt
Cc1nn(Cc2ccccc2)c(Cl)c1C(=O)NCc1ccc(C)n1C	-0.1	95.5	101.4	97.7	97.6	104.1	nt	nt	nt	nt
CCn1c2ccccc2c2cc(NC(=O)C(C)OC(=O)c3ccc(NC(=O)CC#N)cc3)ccc21 (stereo not given)	0.4*	96.4	103.7	98.1	99.6	102.9	106.2	0.1	103.9	0.0
Cc1ccc(NC(=O)COC(=O)c2cc(=O)c3ccccc3o2)c(Br)c1	0.1	97.6	102.0	102.1	92.6	100.1	nt	nt	nt	nt
O=[N+]([O-])c1cccc(-c2cn3nc(-c4ccccc4)c(-c4ccccc4)nc3n2)c1	-0.1	103.5	106.9	103.1	98.1	102.6	nt	nt	nt	nt
CC(=O)C1CCN(Cc2ccccc2)CC1	0.1	91.3	98.6	95.2	94.5	92.0	nt	nt	nt	nt
CC(=O)Oc1ccc2nc(-c3ccco3)oc(=O)c2c1	-0.1	94.4	99.0	96.5	94.7	99.5	nt	nt	nt	nt
CCCOc1ccc(C(=O)CCC(=O)Nc2ccc(N3CCN(C)CC3)cc2)cc1	0.1	98.2	104.7	98.8	99.9	106.3	nt	nt	nt	nt
CCCOc1cc(N(CC)CC)ccc1/C=C(/C#N)c1nc2ccc(C)cc2[nH]1	0.7*	105.0	125.2	102.1	103.7	110.2	241.4*	0.4	126.8	0.2
CC(Oc1ccccc1)C(=O)N(CCC1=CCCCC1)c1c(N)n(Cc2ccccc2)c(=O)[nH]c1=O (stereo not given)	6.2*	85.0	94.7	99.9	88.2	79.5	92.1	-0.1	109.4	0.0
COCc1c(C(=O)N/N=C(/C)c2cccs2)nnn1-c1nonc1N	0.0	105.4	101.3	104.7	112.4	100.7	nt	nt	nt	nt
COC(=O)c1ccc(CSc2nc3ccc(Cl)cc3[nH]2)o1	-0.5	94.5	103.6	nt	96.7	100.1	nt	nt	nt	nt
N#CC(C#N)=C1C=C2C=C(N3CCCCC3)CCC2CC1 (stereo not given)	9.3*	630.7*[may fluoresce green]	896.0*[may fluoresce green]	216.7	190.0*[may fluoresce green]	712.1*[may fluoresce green]	179.4	1.4	232.5*	0.7
COc1ccccc1N=Nc1c(O)[nH]c2ccc(Br)cc12	0.4*	86.5	92.3	86.5	91.1	nt	106.7	-0.1	116.2	0.1
O=C(NC(=S)Nc1ccc(O)cc1)c1cncc(Br)c1	0.0	110.5	104.3	100.2	113.0	136.0	nt	nt	nt	nt
SMILES	Efflux pump mplx	CIT2-GFP yeast	MEP2 TOR yeast	RPL19A-GFP yeast	AGP1-GFP MLPCN	LAP4 TOR yeast	Cmpd fluor yeast	CaMdr1 efflux inh	Cdr2 pump inh	CaCdr1 efflux inh
O=C(C1CCCO1)N1CCN(C(=S)Nc2ccc(F)cc2)CC1 (stereo not given)	2.5*	102.1	102.2	96.5	97.5	90.3	106.7	0.1	108.3	0.1
COC(=O)[C@H](CCSC)NC(=O)NCc1cccs1	6.7*	99.8	99.4	99.6	98.3	96.3	110.0	-0.1	101.7	0.0
O=c1[nH][nH]c(-c2ccccc2O)c1C(C[N+](=O)[O-])c1ccccc1 (stereo not given)	5.5*	93.1	98.4	99.8	99.9	94.8	107.9	0.1	103.8	0.0
CN1CCN(C(=O)/C(=C\c2cccs2)NC(=O)c2ccccc2)CC1	0.0	105.5	99.6	102.9	100.6	96.3	nt	nt	nt	nt
O=c1cc(N=Nc2ccc(Cl)cc2)[nH]c(=O)[nH]1	0.1	98.9	103.5	98.0	94.0	108.8	nt	nt	nt	nt
Cc1occc1C(=O)NCc1cccc(CNC(=O)c2ccoc2C)c1	0.3*	91.0	105.7	100.4	98.0	97.5	100.3	-0.3	111.6	0.0
Cc1c(-c2cccc(Cl)c2)nc2ccccc2c1C(=O)OC/C(O)=C(\C#N)c1nc2ccccc2[nH]1	2.5*	100.8	99.8	95.4	104.3	102.4	107.9	1.3	116.5	1.3
CCN(C(=O)COC(=O)c1ccc(O)cc1)c1cccc2ccccc12	0.0	102.9	110.1	108.1	111.7	110.9	nt	nt	nt	nt
Cc1cnc(NC(=O)C2C(=O)c3ccccc3S(=O)(=O)N2C)s1 (stereo not given)	0.7	108.7	105.4	107.5	105.5	97.6	nt	nt	nt	nt
CCOC(=O)c1ccc(Nc2cc(C)nc(-c3ccccc3)n2)cc1	30.7*	115.4	145.4	101.4	94.1	120.8	102.2	-0.2	100.1	0.1
CN(C)CCCNC(=S)/N=c1\sccn1Cc1ccccc1Cl	-0.1	97.8	102.9	98.8	96.8	92.9	nt	nt	nt	nt
CCC1=NN2C(=N)/C(=C/c3c(C)nn(-c4ccccc4)c3Cl)C(=O)N=C2S1	22.7*	89.6	91.3	101.7	89.2	94.2	110.0	0.1	106.0	0.1
